Compounds with a hit are over-represented: about 1.3% of the library has one in this group of screens.
Gli-Sufu antag: Gli-Sufu pathway antagonists, primary screen, luciferase luminescence, Sufu-KO-LIGHT cells, uHTS. AID 588413, 2011. inhibition, % at 5 µM. 340,000 tested, 0.74% active. Sufu-KO-LIGHT fibroblasts, Gli luciferase reporter luminescence;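 active = inhibition above about 55%, limit read from the data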;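 also: 0% = DMSO-treated cells and 100% = wells with medium but no cells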
NCOA2 inhibitor: inhibition of GAL4-SRC2 driven luciferase reporter, primary screen, SRC2 inhibitor project, cell-based, luminescence. inhibition, % at 9 µM. 370,000 tested, 0.17% active. HEK293 GAL4-SRC2 luciferase reporter;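 active = inhibition above the mean inhibition of all tested compounds plus 3 SD, set per campaign, cut at about 52% in these data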;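 also: 0% = DMSO treated cells and 100% = cells given Gossypol at 36 µM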
NCOA3 inh: SRC3 coactivator transcriptional activity inhibitors, primary screen, cell-based, luminescence | inhibition, % at 3.6 µM | HEK293 GAL4-SRC3 luciferase reporter | 360,000 tested, 0.17% active | AID 588352, 2011 | Nuclear receptor coactivator 3 (Homo sapiens), Q9Y6Q9;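 active = inhibition above a per-campaign cutoff, the mean of all compounds plus 3 SD, cut at about 60% in these data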;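 also: 0% = DMSO-treated cells and 100% = gossypol-treated cells at 36 µM; higher means less SRC3-driven luciferase light from the GAL4 reporter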
Target sequence (Q9Y6Q9 whole entry, looked up, the tested form may be a part): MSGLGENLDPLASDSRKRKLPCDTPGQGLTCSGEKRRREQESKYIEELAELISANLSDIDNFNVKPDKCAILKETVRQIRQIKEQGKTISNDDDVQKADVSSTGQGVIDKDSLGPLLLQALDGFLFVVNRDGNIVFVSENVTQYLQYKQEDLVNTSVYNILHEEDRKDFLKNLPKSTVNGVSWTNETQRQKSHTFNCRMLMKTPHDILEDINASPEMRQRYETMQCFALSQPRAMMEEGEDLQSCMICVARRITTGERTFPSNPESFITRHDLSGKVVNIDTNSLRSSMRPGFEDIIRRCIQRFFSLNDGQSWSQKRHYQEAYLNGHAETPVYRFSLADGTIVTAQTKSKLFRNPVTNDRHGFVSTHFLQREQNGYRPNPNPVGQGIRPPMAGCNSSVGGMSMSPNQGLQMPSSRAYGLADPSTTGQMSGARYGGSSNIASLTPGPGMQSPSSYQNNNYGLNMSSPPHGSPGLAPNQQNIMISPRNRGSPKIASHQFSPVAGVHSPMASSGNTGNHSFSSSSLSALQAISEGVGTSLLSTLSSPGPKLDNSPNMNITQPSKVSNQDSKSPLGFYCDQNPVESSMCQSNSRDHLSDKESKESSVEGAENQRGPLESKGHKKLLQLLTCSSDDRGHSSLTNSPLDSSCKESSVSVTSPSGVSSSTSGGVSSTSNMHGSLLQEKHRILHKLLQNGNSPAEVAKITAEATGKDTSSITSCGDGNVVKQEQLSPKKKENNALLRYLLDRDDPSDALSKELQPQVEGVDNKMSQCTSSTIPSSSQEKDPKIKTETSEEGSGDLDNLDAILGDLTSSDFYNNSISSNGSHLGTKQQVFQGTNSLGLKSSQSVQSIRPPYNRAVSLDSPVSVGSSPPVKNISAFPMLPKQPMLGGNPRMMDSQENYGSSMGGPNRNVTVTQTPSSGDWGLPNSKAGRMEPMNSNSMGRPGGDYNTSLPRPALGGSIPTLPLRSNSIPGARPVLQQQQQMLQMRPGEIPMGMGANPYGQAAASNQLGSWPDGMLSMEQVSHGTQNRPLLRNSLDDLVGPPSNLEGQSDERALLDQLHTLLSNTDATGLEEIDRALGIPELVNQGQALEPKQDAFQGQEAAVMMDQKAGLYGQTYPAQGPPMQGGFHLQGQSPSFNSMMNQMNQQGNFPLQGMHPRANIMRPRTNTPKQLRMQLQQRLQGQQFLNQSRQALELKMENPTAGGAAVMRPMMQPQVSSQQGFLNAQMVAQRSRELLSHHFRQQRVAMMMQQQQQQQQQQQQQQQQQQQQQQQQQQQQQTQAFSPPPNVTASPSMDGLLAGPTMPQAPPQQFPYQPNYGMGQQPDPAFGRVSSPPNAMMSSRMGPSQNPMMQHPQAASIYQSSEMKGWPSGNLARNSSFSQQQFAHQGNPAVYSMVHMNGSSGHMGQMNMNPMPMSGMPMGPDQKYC
NR2F2 inh: NR2F2 transcriptional activity inhibitors, primary screen, cell-based, luciferase reporter, HEK293T, luminescence; COUP transcription factor 2 (Homo sapiens), P24468; HEK293T NGFI-A luciferase reporter; inhibition, % at 8.6 µM; 370,000 tested, 0.7% active; AID 686940, 2013;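 active = inhibition above a per-plate cutoff, mean inhibition of test wells between control levels plus 3 SD, cut at about 38% in these data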;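 also: cells cotransfected with COUP-TFII expression vector driving the NGFI-A reporter; 0% = median of COUP-TF2 test wells and 100% = reporter-only cells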
NR5A2 inv ag: LRH-1 (NR5A2) inverse agonists, primary screen, cell-based, luminescence, HEK293T, StAR-luciferase reporter. Nuclear receptor subfamily 5 group A member 2 (Homo sapiens), O00482. LRH-1 transfected, 24 h. inhibition, % at 3.6 µM. 360,000 tested, 0.13% active. AID 602396, 2012;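 active = inhibition above the mean inhibition of all tested compounds plus 3 SD, cut at about 73% in these data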;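 also: 0% = DMSO wells and 100% = reporter-only cells lacking LRH-1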
NCOA1 inh: SRC1 coactivator transcriptional activity inhibitors, primary screen, cell-based, luminescence | Nuclear receptor coactivator 1 (Homo sapiens), Q15788 | HEK293 GAL4-SRC1 luciferase reporter | inhibition, % at 3.6 µM | 360,000 tested, 0.12% active;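 active = inhibition above the campaign mean plus 3 SD, with each screening campaign given its own cutoff, cut at about 60% in these data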;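 also: 0% = DMSO treated cells and 100% = gossypol at 36 µM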
Gli antag conf: Gli-SUFU pathway antagonists, confirmation, single concentration, luciferase luminescence, Sufu-KO-LIGHT cells; shares compounds with Gli-Sufu antag; Gli luciferase reporter; inhibition, % at 5 µM; 2,500 tested, 40% active; AID 602428, 2012;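 active = mean inhibition at 5 µM reaching about 45%, limit read from the data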;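 also: plate controls were DMSO-treated cells for no effect and wells lacking cells for full effect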
Gli cytotox: cytotoxicity in Sufu-KO-LIGHT cells, confirmation, cytotoxicity control for Gli-SUFU antagonist project, cell-based, ATP luminescence, single concentration; shares compounds with Gli-Sufu antag; cytotoxicity, % at 5 µM; 2,500 tested, 32% active; AID 651994, 2013;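 active = mean cytotoxicity at 5 µM above about 25%, limit read from the data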;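 also: cells exposed to compound overnight for roughly 16 to 18 hours; plate controls were DMSO wells with cells for no effect and medium without cells for full effect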
Wnt3a counter: Wnt3a reporter signal inhibition, confirmation, counter-screen for Gli-SUFU antagonist project, Wnt-LIGHT cells, luminescence, single concentration. shares compounds with Gli-Sufu antag. 2,500 tested, 20% active. Wnt3a-driven luciferase reporter. inhibition, % at 6.25 µM;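 active = mean inhibition above about 25%, limit read from the data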
Starred values were filed as active, the others as inactive; x = not tested or not shown.

SMILES | Gli-Sufu antag | NCOA2 inhibitor | NCOA3 inh | NR2F2 inh | NR5A2 inv ag | NCOA1 inh | Gli antag conf | Gli cytotox | Wnt3a counter
CC(=O)c1c(C)[nH]c(C(=O)OCc2ccc([N+](=O)[O-])cc2)c1C | -11.7 | -4.2 | -10.9 | -11.7 | -10.2 | -36.8 | x | x | x
CN(C)c1ccncc1C(=O)Nc1ccc(F)cc1F | 58.6* | 16.2 | 21.1 | -18.6 | 11.5 | 27.6 | 19.3 | -3.1 | 3.6
CC(C)Oc1ccc(CCNC(=O)C2CCC(=O)N(Cc3cccc(F)c3)C2)cc1 (stereo unspecified) | 57.4* | 1.3 | -9.4 | -17.8 | -15.6 | -19.3 | 10.8 | -8.7 | -54.1
Cc1cc(C)c(/C=N/NC(=O)c2nnn(-c3nonc3N)c2COc2ccc(F)cc2)c(C)c1 | 54.8 | 6.3 | 11.9 | -4.8 | 1.3 | -3.9 | 16.3 | 16.3 | -7.9
Cc1cc(C)c(C(N)=O)c(SCC(=O)c2cc(C)n(-c3cc(C)on3)c2C)n1 | 51.4 | 25.3 | 27.6 | 8.7 | 12.9 | 5.2 | 59.5* | 33.5* | 12.9
CC(=O)N1CCN(C(=O)c2cc3ccccc3o2)CC1 | -20.5 | 15.3 | -37.2 | 4.4 | -0.2 | -0.3 | x | x | x
O=C(Nc1ccccc1)C1CCN(c2nccs2)CC1 | 5.5 | -9.6 | 18.8 | -5.9 | -4.0 | -11.2 | x | x | x
CCCCNS(=O)(=O)CC1NCc2ccccc21 (stereo unspecified) | x | 4.5 | x | -3.4 | x | x | x | x | x
CCOC(=O)CC[C@@]1(C(=O)OCC)C[C@@H](CC(=O)NCc2ccc(C)o2)C(=O)N2CCCC=C21 | x | 2.6 | x | -5.8 | x | x | x | x | x
O=C(N1CCCC1)n1ncc(-c2ccc(-c3ccccc3)cc2)n1 | x | x | x | -26.1 | x | x | x | x | x
Cc1ccccc1NC(=O)NCCCCc1ccccc1 | 96.0* | -7.3 | -20.0 | -14.1 | -6.2 | -17.9 | 6.1 | 22.9 | -74.3
CCOc1ccccc1N1CCN(C(=O)CNC(=O)c2ccc(OC)c(OC)c2)CC1 | 71.2* | 0.3 | 3.3 | 19.9 | -2.0 | 9.6 | 9.9 | 8.9 | -27.1
COc1ccc(C(CCN(Cc2ccc(OC)c(OC)c2)C(C)=O)c2ccccc2)cc1 (stereo unspecified) | 56.8* | 11.3 | 8.3 | 12.6 | -11.6 | 13.0 | 22.9 | 22.7 | 12.1
CCOc1ccccc1C1CC(=O)Nc2cc3c(cc21)OCO3 (stereo unspecified) | 20.6 | 31.1 | 28.5 | 24.4 | 14.8 | 7.3 | x | x | x
COCCNc1nc(NCc2ccccc2OC)c2sccc2n1 | x | 10.4 | -1.0 | 27.2 | 21.9 | -1.5 | x | x | x
Nc1ccc2c(c1)C(=O)c1ccccc1-2 | -1.0 | 6.4 | 2.0 | -8.5 | -16.0 | -6.8 | x | x | x
COC(=O)C1CN(Cc2ccccc2)CCS(=O)(=O)N1Cc1cn(Cc2ccc(Cl)cc2)nn1 (stereo unspecified) | x | 33.7 | x | 0.9 | x | x | x | x | x
Cc1cc(-c2cccnc2)c(C#N)c(SCc2cccc(F)c2)n1 | 55.0 | -19.9 | -5.8 | -0.5 | -14.8 | 5.1 | 31.2 | 22.1 | 1.6
Cc1cc(C(=O)NCc2ccccc2)no1 | 88.9* | -43.7 | -2.6 | 3.0 | 3.9 | -6.2 | 22.7 | 19.1 | -9.3
O=C(CCNC(=O)C1CCN(S(=O)(=O)c2ccc(F)cc2)CC1)NCc1ccc(Cl)cc1 | 60.5* | 26.6 | 10.7 | 8.9 | -28.3 | -3.8 | 13.0 | 10.8 | -9.6
COCCn1c(SCC(=O)/C=C2\N(C)c3ccccc3C2(C)C)nnc1-c1ccncc1 | 58.5* | 42.4 | 0.6 | -1.4 | 6.4 | 3.9 | 34.0 | 1.6 | -35.5
Cc1ccc(Cn2nnc3c(=O)[nH]c(C4CCN(S(=O)(=O)c5ccccc5F)CC4)nc32)cc1 | 50.6 | 2.0 | 9.3 | 1.7 | 2.6 | 12.9 | 13.5 | 2.4 | -8.6
Cc1ccccc1CNC(=S)OC1CCC12CCC(c1ccccc1)CC2 (stereo unspecified) | x | 1.8 | x | -22.9 | x | x | x | x | x
CCCCOc1ccccc1NC(=O)c1scc2c1OCCO2 | 55.9* | 15.7 | 17.5 | 19.8 | 15.0 | 10.4 | 14.9 | 15.3 | -45.9
COc1ccc(COC(=O)N/N=C(\C)CC(=O)Nc2c(C)cc(C)cc2C)cc1 | 99.4* | -2.8 | 18.0 | 0.8 | 16.1 | 0.7 | 14.8 | 23.4 | -23.6
SMILES | Gli-Sufu antag | NCOA2 inhibitor | NCOA3 inh | NR2F2 inh | NR5A2 inv ag | NCOA1 inh | Gli antag conf | Gli cytotox | Wnt3a counter
Cc1ccc2sc(NC(=O)CN3C(=O)CCC3=O)nc2c1C | 57.1* | 1.8 | -9.3 | 1.9 | 8.6 | -10.5 | 17.4 | 19.3 | -15.8
O=C(NC1CCCc2ccccc21)c1cn2ccccc2n1 (stereo unspecified) | 1.1 | -27.4 | -11.8 | 11.1 | -7.6 | -25.8 | x | x | x
COC(=O)c1ccc(NC(=O)CNC(=O)C2CCCCC2)cc1 | 93.8* | -18.6 | -18.3 | 5.3 | -12.8 | 0.0 | 5.5 | -4.1 | -11.2
CC1=CC(C)(C)N(S(=O)(=O)c2ccc(C)cc2)c2cc(C)ccc21 | 58.5* | 18.2 | 8.6 | -62.8 | 36.4 | -41.6 | 58.2* | 61.9* | -5.2
COC(=O)c1ccc(/C=C2/SC(=S)N(CCCC(=O)Nc3ccc(O)cc3)C2=O)cc1 | 19.1 | 35.5 | 8.6 | 19.3 | -1.5 | -5.7 | x | x | x
CCOc1ccccc1C1C2=C(COC2=O)Nc2cc3c(cc21)OCO3 (stereo unspecified) | 54.9 | 15.9 | 11.7 | -44.1 | 11.3 | -12.4 | 51.6* | 62.2* | 12.8
O=C(Nc1cc(C(F)(F)F)cc(C(F)(F)F)c1)Nc1cnn(-c2ccc([N+](=O)[O-])cc2)c1C(F)(F)F | 55.3* | -9.2 | 9.3 | -12.0 | 4.4 | -14.4 | 74.0* | 12.8 | 24.4
CCCCCc1nc2c(=O)n(C)c3ccccc3c2o1 | 76.4* | -55.8 | 13.3 | -10.4 | -17.0 | -18.7 | 2.7 | 5.3 | -51.6
CCOC(=O)c1ccc(NC(=O)Nc2ccc(OC)c(OC)c2)cc1 | 61.2* | -14.9 | -6.2 | -21.4 | -9.4 | 19.0 | 24.4 | 8.1 | -8.6
COc1cc(C(C#N)N2CCOCC2)ccc1O (stereo unspecified) | 55.4* | -20.8 | 8.8 | -1.4 | -5.1 | 11.5 | 21.1 | 8.6 | 2.7
O=C(CCc1nc2ccccc2[nH]c1=O)OCC(=O)c1ccc(Cl)cc1 | -1.0 | -5.6 | 15.1 | -0.3 | 4.1 | 9.1 | x | x | x

Compound activity deposited in PubChem by several laboratories.
